# BoNT F protease = BoNT F light chain protease inhibition; Multiplex microsphere protease cleavage assay, flow cytometry; 360,000 tested, 0.22% active; inhibition, % at 10 µM; AID 588497; in the data active means inhibition above about 35%, passing the limit was not always enough; inconclusive means no clear call, values can overlap the other calls; further: plate controls were buffer without enzyme for full effect and enzyme alone for no effect
# BoNT A protease = inhibitors of Botulinum neurotoxin A light chain protease; multiplex microsphere protease substrate cleavage, flow cytometry; inhibition, % at 10 µM; 360,000 tested, 0.17% active; further: plate controls were buffer without enzyme for full effect and enzyme alone for no effect
# Anthrax LF inh2 = anthrax lethal factor protease inhibition | inhibition, % at 10 µM | 360,000 tested, 0.12% active | P15917 | multiplex microsphere protease cleavage assay, LF | AID 588501; further: plate controls were buffer without enzyme for full effect and enzyme alone for no effect
# Autofluor counter = compound fluorescence in toxin protease inhibitor counterscreen; 360,000 tested, 3.1% active; AID 624483; compound autofluorescence counterscreen, microsphere flow cytometry; active compounds read high; fluorescence intensity (concentration not given with the values); in the data active means fluorescence intensity above about 16000; inconclusive means no clear call, values can overlap the other calls
# TcdB GH inh = inhibitors of Clostridioides difficile toxin B glycohydrolase; 350,000 tested, 0.24% active; inhibition, % at 9.99 µM; AID 652162; P18177; TcdB glycohydrolase enzymatic assay, plate reader; in the data active means inhibition above about 10%
# Starred values were filed as active, the others as inactive; u = inconclusive; x = not tested or not shown. Only a selection was taken, and hits are over-represented in it overall. Unless noted, no stated cut-off is given here; in the data, active means inhibition above about 30%; inconclusive means no clear call, values can overlap the other calls; inactive means below that.
SMILES,BoNT F protease,BoNT A protease,Anthrax LF inh2,Autofluor counter,TcdB GH inh
CCCCN(CCCC)CCNC(=O)CNC(=O)c1cccs1,3,4,-10,21124*,x
C[C@H](CO)N1C[C@H](C)[C@H](CN(C)S(=O)(=O)c2ccc(F)cc2)Oc2ccc(NC(=O)Nc3ccc(C(F)(F)F)cc3)cc2CC1=O,x,x,x,x,0
CC(=O)N(C(C)=O)c1c(N2CCOCC2)c2ccccc2oc1=O,6,4,-4,21404*,2
COc1ccc(S(=O)(=O)N(C)C[C@@H]2Oc3c(NC(=O)Nc4ccc(F)cc4)cccc3C(=O)N([C@@H](C)CO)C[C@@H]2C)cc1,x,x,x,x,1
Cc1nn2c(NCCCN3CCOCC3)c3c(nc2c1-c1ccccc1)CCC3,-3,-1,-1,3324,x
Cc1noc(C)c1NC(=O)N[C@@H]1C=C[C@H](CC(=O)NCc2ccc(Cl)c(Cl)c2)O[C@@H]1CO,x,x,x,x,-1
N#C/C(C(=O)c1ccccc1)=C1/CCCN1,-1,-2,-3,23223*,x
CCOC(=O)C1CCN(Cc2cnc(Oc3ccc(N)cc3)s2)CC1,3,3,-3,21292*,x
CC1=NNC(=O)C1CCC(=O)N/N=C/c1ccccc1 (stereo unspecified),5,0,1,5999,-1
CCOC(=O)c1nn(-c2ccc(C)cc2)c(=O)cc1OCC(=O)Nc1cccc(C)c1,43*,10,0,4308,6
COc1ccc2c(c1)/C(=C/c1cnc[nH]1)C(=O)N2,2,0,-12,6058,2
C[C@H](CO)N1C[C@H](C)[C@@H](CN(C)C(=O)C2CCCCC2)OCCCC[C@H](C)Oc2ccc(NC(=O)C3CCCCC3)cc2C1=O,x,x,x,x,0
Cc1c(C(=O)c2ccccc2)c2ccccn2c1CCc1ccccn1,-24,2,-9,6705,13*
CO[C@@H]1CN(C)C(=O)c2cc(NC(=O)C3CC3)ccc2OC[C@@H](C)N(CCC(F)(F)F)C[C@@H]1C,x,x,x,x,1
COC(=O)C[C@H]1CC[C@@H]2[C@H](COc3ccc(NC(=O)c4cccc(OC)c4)cc3C(=O)N2C)O1,x,x,x,x,5
Cc1ccc(Cl)cc1N1CCN(S(=O)(=O)c2c(C)[nH]c(=O)[nH]c2=O)CC1,1,u,0,19342*,x
COc1ccc(-c2cn(CC[C@@H]3CC[C@H](NC(=O)CCN4CCCCC4)[C@@H](CO)O3)nn2)cc1,x,x,x,x,0
Cc1ccc(S(=O)(=O)NCCN=C(CN2CCOCC2)NS(=O)(=O)c2ccc(C)cc2)cc1,0,1,-1,8760,x
COc1ccc(CN2C(=O)CN(C3CCCCCC3)C(=O)C2c2ccc(OC)c(OC)c2)cc1 (stereo unspecified),-2,-1,-1,10137,x
O=C(CCN1CCCCC1)N[C@H]1CC[C@@H](CCn2cc(-c3ccc(F)cc3)nn2)O[C@@H]1CO,x,x,x,x,-1
Cc1ccc(OCc2nc(-c3ccc(Cl)cc3)n[nH]2)cc1,1,2,-12,19787*,x
O=C(C1CCOCC1)N1C[C@H]2[C@@H](c3ccccc31)[C@@H](CO)N2C(=O)c1ccccc1,x,x,x,x,-2
COc1cccc(N2CCN(C3CCCC(C)C3)CC2)c1 (stereo unspecified),-4,-4,-7,24685*,1
C/C(N)=C(/C#N)C(=O)CSc1nc2ccc(C)cc2[nH]1,1,0,-2,16421*,x
O=S(=O)(Cc1ccccc1Cl)c1ncn[nH]1,-1,0,3,6250,0
SMILES,BoNT F protease,BoNT A protease,Anthrax LF inh2,Autofluor counter,TcdB GH inh
Fc1ccc(N2CCN(c3nc(-c4ccco4)cc(C(F)(F)F)n3)CC2)cc1,12,0,-16,9624,x
COc1cccc(OC)c1OCCCCc1c(C)n[nH]c1C,-3,0,1,3161,5
Brc1ccccc1OCCCN1CCOCC1,0,1,-7,23079*,x
O=C(c1cccs1)N1CCN(CCc2ccccc2)CC1,-3,-1,1,21277*,x
Cc1nnc(SCCc2ccccc2)[nH]c1=O,8,u,0,19226*,x
Cc1ccc(S(=O)(=O)N(C)C[C@H]2Oc3ccc(NC(=O)Nc4ccc(C(F)(F)F)cc4)cc3C(=O)N([C@@H](C)CO)C[C@H]2C)cc1,x,x,x,x,-2
COc1cccc(C2=NOC(C(=O)NC3CCCCC3)C2)c1 (stereo unspecified),6,1,-5,10640,x
CCOC(=O)c1nn(-c2ccc(C)cc2)c(=O)cc1OCC(=O)Nc1cccc(OC)c1,x,x,x,x,2
CCC(=O)N(C)C[C@@H]1Oc2ncc(-c3ccccc3F)cc2C(=O)N([C@@H](C)CO)C[C@@H]1C,x,x,x,x,0
O=C(Cc1cccs1)N1CCC(c2nc3c(nnn3Cc3ccccc3)c(=O)[nH]2)CC1,-4,-1,0,20008*,x
Cc1ccsc1C(=O)OCc1nc2ccccc2c(=O)[nH]1,10,9,-3,19317*,x
Cc1oc(-c2ccc(Cl)cc2)nc1CN1CCC(C(=O)NCc2cccs2)CC1,-4,1,1,3666,x
NC(=O)c1nn(-c2cccc(Cl)c2)c(=O)cc1O,0,0,-7,16281*,x
CNC[C@@H]1Oc2ccc(NS(=O)(=O)c3c(C)noc3C)cc2CC(=O)N([C@H](C)CO)C[C@H]1C,x,x,x,x,0
CCOC(=O)c1ccc2c(c1)N(CC(=O)N1CCCC1)C(=O)C(C)(C)O2,-4,u,-2,23746*,x
COc1cc(NC(=O)c2ccco2)ccc1NC(=O)C(C)C,-7,u,-3,21437*,x
CCOC(=O)N1CCN(C(=O)CN(C2CCCCC2)S(=O)(=O)c2ccc(F)cc2)CC1,13,2,-5,9856,x
O=C(CCl)Nc1ccccc1Sc1ccc(Cl)cc1,-5,-3,1,20704*,x
COC(=O)c1cn[nH]c1NC(=S)Nc1ccc(C)cc1Cl,-2,u,0,23473*,x
O=S1(=O)CC/C(=N\O)c2ccccc21,-6,u,0,23882*,x
O=C1C2C3C=CC(C3=C3CCCCC3)C2C(=O)N1c1ccccc1 (stereo unspecified),-4,0,2,2869,x
COc1ccccc1-c1cc(C(=O)Nc2ccccc2SC)no1,-4,0,2,8096,x
Cc1cc(NC(=O)C2CC(=O)OC2c2ccccc2)no1 (stereo unspecified),-5,-1,0,23968*,x
CCOC(=O)N1CCC(NC(=O)CSc2cc(=O)n(CC)c3ccccc23)CC1,3,3,4,21138*,x

# Compound activity from PubChem BioAssay.
